From PubChem BioAssay AID602140 (NMMLSC, 2011)
The other results are listed elsewhere or left out. Activity calls are given as the source filed them. No rule for the calls is given here.

Test system: Botulinum neurotoxin type F light chain protease (Clostridium botulinum)
Experiment: inhibition of botulinum toxin F LC protease – biochemical, flow cytometry, cherry pick 1, confirmation (AID 602140)
Conditions: multiplex microsphere protease cleavage assay, at 10 µM, hits give high values

| Compound | inhibition |
| --- | --- |
| CCN1CCN(C(C(=O)NC2CCCC2)c2cc3c(cc2[N+](=O)[O-])OCO3)CC1 (stereo unspecified) | -4.2% (inactive) |
| COc1cc(C(=O)NCc2ccc3c(c2)cc(C)n3C)cc(OC)c1OC | -4.7% (inactive) |
| Nc1ccccc1Sc1cc(Cl)nnc1Cl | -1.4% (inactive) |
| COc1ccc(NS(=O)(=O)c2cc(C(=O)Nc3ccccc3C(=O)O)ccc2C)cc1 | -0.5% (inactive) |
| Cc1cc(S(=O)(=O)NC2CCCC2)ccc1-n1cnnn1 | 3.7% (inactive) |
| COc1ccc(Br)cc1CNCCc1cccc(Cl)c1 | -10% (inactive) |
